Source: PubChem BioAssay (Tox21)
Results filed as inconclusive are left out. Unmarked numbers belong to inactive results. The source made the active and inactive calls. Calls come from the whole dose curve; as a rule, active = well fitted activation curve with a large enough effect in the signal ratio in the repeat runs (not every such curve was filed as active); inconclusive = weak or mixed curves, or effect the other way; inactive = no such curve, though single readings can be large or run the other way; the % refers to the signal ratio.

Target: Glucocorticoid receptor (Homo sapiens) (UniProt P04150)
Experiment: qHTS assay to identify small molecule agonists of the glucocorticoid receptor (GR) signaling pathway (AID 720691)
Conditions: GR-bla HeLa, beta-lactamase reporter ratio, 18 h; series mostly up to 62.4 µM; activation: at the top concentration
From the text: U.S. Tox21 Program National Center for Advancing Translational Sciences [NCATS] NIH Chemical Genomics Center [NCGC] U.S. Environmental Protection Agency [EPA] National Institutes of Environmental Health Sciences [NIEHS] National Toxicology Program [NTP] U.S. Food and Drug Administration [FDA] Tox21 Assay Overview: The Glucocorticoid receptor (GR) is one of the members of the nuclear receptor family of ligand-dependent transcription factors. GR plays a critical role in carbohydrate, protein and lipid metabolisms and programmed cell death. CellSensor GR-bla HeLa cell line (Invitrogen) contains a beta-lactamase reporter gene under the control of the glucocorticoid response element stably integrated into HeLa cells, a cervical cancer cell line that expresses glucocorticoid receptor. The activation of the reporter gene under culture conditions can be detected by fluorescence intensity. This cell line has been used to screen the Tox21 10K compound library and to identify the compounds that activate the GR signaling.
Tox21 Assay Protocol Summary: The GR-bla HeLa cells were dispensed at 1500 cells/6 ul/well in 1536-well black wall/clear bottom plates using a Multidrop Combi (ThermoFisher Scientific, Waltham, MA) dispenser. After the assay plates were incubated at a 37 C/5% CO2 incubator for 4 hours, 23 nL of compounds dissolved in DMSO, positive controls or DMSO only was transferred to the assay plate by a pintool station (Kalypsys, San Diego, CA). The plates were incubated at 37 C for 18 hours. After 1 uL of LiveBLAzerTM B/G FRET substrate was added using a Flying Reagent Dispenser (Aurora Discovery, San Diego, CA), the plates were incubated at room temperature for 2 hours, and fluorescence intensity was measured by an Envision plate reader (PerkinElmer, Shelton, CT).
% is set by controls: 0 for no effect and ±100 for the full control effect.

Sequence of Glucocorticoid receptor (Homo sapiens) (P04150 whole entry, looked up): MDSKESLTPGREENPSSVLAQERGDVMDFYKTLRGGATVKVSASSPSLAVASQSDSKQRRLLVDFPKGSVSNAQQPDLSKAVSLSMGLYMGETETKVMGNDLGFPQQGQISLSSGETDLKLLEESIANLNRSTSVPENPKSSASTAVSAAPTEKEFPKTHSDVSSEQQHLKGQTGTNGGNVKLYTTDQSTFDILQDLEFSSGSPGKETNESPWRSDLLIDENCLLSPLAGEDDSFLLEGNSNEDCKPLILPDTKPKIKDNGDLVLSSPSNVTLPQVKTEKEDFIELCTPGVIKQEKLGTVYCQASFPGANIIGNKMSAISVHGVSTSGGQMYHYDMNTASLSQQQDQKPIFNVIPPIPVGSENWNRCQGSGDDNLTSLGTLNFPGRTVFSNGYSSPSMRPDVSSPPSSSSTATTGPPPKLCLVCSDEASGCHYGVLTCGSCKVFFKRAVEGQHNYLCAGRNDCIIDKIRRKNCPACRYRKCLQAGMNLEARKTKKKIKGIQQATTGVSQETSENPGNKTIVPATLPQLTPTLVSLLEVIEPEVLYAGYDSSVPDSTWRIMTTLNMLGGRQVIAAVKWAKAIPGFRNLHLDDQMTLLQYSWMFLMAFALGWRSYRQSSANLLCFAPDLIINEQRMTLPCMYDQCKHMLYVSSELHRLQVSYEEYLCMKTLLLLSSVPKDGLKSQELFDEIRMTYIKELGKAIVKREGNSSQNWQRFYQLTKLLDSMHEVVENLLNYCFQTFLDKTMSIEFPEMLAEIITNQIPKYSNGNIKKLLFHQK

Going from ClC(Cl)Br to ClC(Cl)C(Cl)Cl, the “activation” value falls from 1.2% [at 79.2 µM] to -1.37% [at 79.2 µM].

First: O=[N+]([O-])c1cccc2c([N+](=O)[O-])cccc12
Second: CC(=O)CC(c1ccc(Cl)cc1)c1c(O)c2ccccc2oc1=O (stereo not given)
The “activation” value of the first is lower: -8.03% [at 79.2 µM] for the first, -3.22% [at 79.2 µM] for the second.

Compared with ClCCOCOCCCl, ClC(Cl)(Cl)C(Cl)(Cl)Cl is lower in “activation” value: 0.0728% [at 79.2 µM] for the first, 0.0587% [at 79.2 µM] for the second.

Going from CNNC to COc1cc(C[C@@H](C)N)c(OC)cc1C, the “activation” value rises from 0.464% [at 79.2 µM] to 1.54% [at 79.2 µM].

Compared with [As]#[In], O=C(Nc1ccccc1)c1ccccc1I is lower in “activation” value: -0.532% for the first, -5.1% for the second.

First: COc1ccc(C(=O)N2CCCC2=O)cc1
Second: O=C(Oc1ccc(Br)cc1)N1CCN2CCC1CC2
The “activation” value of the first is higher: 0.047% for the first, 0.0278% for the second.

First: COC(=O)c1ccccc1S(=O)(=O)NC(=O)Nc1nc(C)cc(C)n1
Second: CCOC(=O)NC(=S)Nc1ccccc1NC(=S)NC(=O)OCC
The “activation” value of the first is higher: 1.52% for the first, -9.87% for the second.

First: C[C@]12CC[C@H]3[C@@H](CC=C4C[C@@H](O)CC[C@@]43C)[C@@H]1CC[C@@H]2O
Second: O=C(N[C@H]1CN2CCC1CC2)c1cc2ccoc2cn1
The “activation” value of the first is lower: -10.8% for the first, 2.35% for the second.

First: N#Cc1c(Cl)cccc1Cl
Second: Nc1cc(Cl)ccc1O
The “activation” value of the first is higher: -1.56% for the first, -5.94% for the second.

First: O=c1oc2ccccc2c(O)c1C1CCCc2ccccc21 (stereo not given)
Second: Fc1ccc(C2(Cn3cncn3)OC2c2ccccc2Cl)cc1 (stereo not given)
The “activation” value of the first is higher: -10.6% for the first, -11% for the second.

Compared with Cc1cnc[nH]1, CC1(C)C(=O)NC(=O)NC1=O is lower in “activation” value: 3.56% for the first, -2.25% for the second.

First: BrCCCCCCBr
Second: CCOC(=O)N(C)C(=O)CSP(=S)(OCC)OCC
The “activation” value of the first is higher: 0.0682% for the first, -3.92% for the second.

First: CCCCOC(=O)[C@@H](C)Oc1ccc(Oc2ccc(C#N)cc2F)cc1
Second: CC(Oc1ccc(Oc2ncc(C(F)(F)F)cc2Cl)cc1)C(=O)O (stereo not given)
The “activation” value of the first is higher: 0.565% for the first, -7.69% for the second.

First: C[N+](=O)[O-]
Second: CCN(Cc1ccc(Cl)nc1)/C(=C/[N+](=O)[O-])NC
The “activation” value of the first is lower: 0.347% for the first, 0.522% for the second.

Going from CCOP(=S)(Oc1cnc(C(C)(C)C)nc1)OC(C)C (stereo not given) to CCCSP(=S)(OCC)Oc1ccc(Cl)cc1Cl (stereo not given), the “activation” value falls from 0.536% to -2.13%.

Going from CNC(=O)Oc1cccc(C(C)C)c1 to CNC(=O)Oc1ccc(N(C)C)c(C)c1, the “activation” value rises from 0.0171% to 0.0853%.

First: CC(C)NCC(O)c1ccc(N)c(C#N)c1 (stereo not given)
Second: CNCC(=O)c1ccc(O)c(O)c1
The “activation” value of the first is higher: 0.849% for the first, -2.5% for the second.

First: CS(=O)(=O)c1cc(C(F)(F)F)ccc1C(=O)c1cnoc1C1CC1
Second: CC1=C(C(=O)Nc2ccccc2)S(=O)(=O)CCO1
The “activation” value of the first is higher: -2% for the first, -6.87% for the second.

Going from CNC(=O)N(C)c1nc2ccccc2s1 to CCc1cc2c(s1)-n1c(C)nnc1CN=C2c1ccccc1Cl, the “activation” value falls from -7.43% to -8.06%.

For CC(C)CP(=S)(S)CC(C)C, the “activation” value was -4.82%.

Cc1nnc2n1-c1sc(CCC(=O)N3CCOCC3)cc1C(c1ccccc1Cl)=NC2 was tested, and the outcome was “inactive”.
